This passage reports outcome and AC50 results from PubChem BioAssay (EPA / NIEHS).

As usually defined, the AC50 is the concentration at which the activity in the assay is half-maximal.

“And” between values parts separate entries of the source, which are not always exact repeats. Equal values may be shown once. A structure can be active in one record and inactive in another. The source made the active and inactive calls. The calls were made as follows: active = hit-call score of the fitted dose curve at least 0.9, where 1 is the maximum; inactive = score below 0.9.

Read-out in the test: Intercellular Adhesion Molecule 1 (ICAM1), ICAM1 (gene 3383)
The test is described as follows: BSK_3C_ICAM1: BioMAP Diversity Plus: 3C Assay for Intercellular Adhesion Molecule 1 (ICAM1) Biomarker Activity (AID 2283003). As to conditions: primary human endothelial cells (HUVEC); actives raise or lower the signal. On the procedure:
BSK_3C is a cell-based, multiplexed-readout assay that uses umbilical vein endothelium, a human vascular primary cell, with measurements taken at 24 hours after chemical dosing in a 96-well plate.BSK_3C_ICAM1 is an assay component measured in the BSK_3C assay. It measures ICAM-1 antibody related to regulation of gene expression using ELISA technology.Data from the assay component BSK_3C_ICAM1 was analyzed into 1 assay endpoint. This assay endpoint, BSK_3C_ICAM1, was analyzed with bidirectional fitting relative to DMSO as the negative control and baseline of activity. Using a type of binding reporter, gain or loss-of-signal activity can be used to understand changes in the signaling as they relate to the gene ICAM1. Furthermore, this assay endpoint can be referred to as a primary readout, because this assay has produced multiple assay endpoints where this one serves a signaling function. To generalize the intended target to other relatable targets, this assay endpoint is annotated to the cell adhesion molecules intended target family, where the subfamily is Immunoglobulin CAM.
The levels of cell surface (or secreted, indicated by the prefix "s") biomarker endpoints were measured by ELISA. Overt cytotoxicity to cells in confluent adherent cultures (all systems other than the BT system) was assessed by measuring total protein levels using sulforhodamine B (SRB) staining in parallel cultures at the time of biomarker measurements, indicated as SRB endpoints. For proliferation assays for adherent cell types, individual cell types are cultured at sub-confluence and relative cell numbers quantified by SRB staining at time points optimized for each system (48 h: 3C and CASM3C systems; 72 h: BT and HDF3CGF systems; 96 h: SAg system). SRB was performed by staining cells with 0.1% SRB after fixation with 10% TCA and reading wells at 560 nm.Viability and proliferation of PBMC (T cells) was quantified by Alamar Blue reduction for the SAg and BT systems. For PBMC viability (referred to as PBMC Cytotoxicity within the assay endpoint names), cells were plated (75,000/well in a 96-well plate) and then chemical samples added for 1 h before addition of activators, SEB and TSST-1 (20 ng/mL final concentration each). Cells were incubated for 90 h. Then, Alamar Blue (20 uL/well) (Invitrogen, Cat DAL1100) was added for 6 h, and the plates were read with a fluorescence microplate reader at 546/580 nm (excitation/emission). For PBMC proliferation, cells were plated and activated as above but incubated for only 16 h prior to addition of Alamar Blue. Plates were read after 6 h.
For the compound `Oc1ccc(/C=C/c2cc(O)cc(O)c2)cc1`, the outcome was inactive.

Consider `CCN1CN(CC)CN(CC)C1`, for which the result was inactive.

Take `Cc1c(O)cccc1O`: the result was inactive.

For `Nc1ccc(C(=O)O)cc1`, the outcome was inactive.

As for `COC(OC)(C(=O)c1ccccc1)c1ccccc1`, the result was inactive.

As for `COc1ccc(C(=O)/C(Br)=C\C(=O)O)cc1`, the AC50 is 32.2 µM (active) and 33.3 µM (active).

Consider `CC(Cl)COP(=O)(OCC(C)Cl)OCC(C)Cl` (stereo not given), for which the result was inactive.

`CC1(C)CC(O)CC(C)(C)N1[O]`: the result was inactive.

Turning to `CC(CCC(=O)O)(c1ccc(O)cc1)c1ccc(O)cc1`, the outcome was inactive.

`Cc1ccc([N+](=O)[O-])cc1N`: the result was inactive.

With `CCCC(C)C(=O)OCC` (stereo not given), the outcome was inactive.

As for `C1CNCCN1`, the result was inactive.

On to `C=CCCCCCCCCC=O`, for which the outcome was inactive.

For `c1ccc2c(c1)[nH]c1ccccc12`, the outcome was inactive.

In the case of `C=C(C)C(=O)OCCCCCCCCCCCC`, the result was inactive.

Take `CCCCCC1=CCCC1=O`: the result was inactive.

For `CCc1cccc(C)c1N(C(=O)CS(=O)(=O)O)C(C)COC` (stereo not given), the outcome was inactive.

On to `Fc1ccc(Br)cc1`, for which the outcome was inactive.

Take `O=C(Oc1ccccc1)c1ccccc1C(=O)Oc1ccccc1`: the outcome was inactive.

In the case of `C=CC(=O)OCCCCCCOC(=O)C=C`, the AC50 was 29.3 µM (active).

Consider `CC/C=C\C/C=C\C/C=C\CCCCCCCC(=O)OC`, for which the AC50 is 29.7 µM (active).

Consider `CCCCCCCCCCCC(=O)N(C)CC(=O)O`, for which the result was inactive.

For `CC(C)c1cccc(C(C)C)c1N`, the outcome was inactive.

Regarding `C[N+](C)(C)CCCNS(=O)(=O)C(F)(F)C(F)(F)C(F)(F)C(F)(F)C(F)(F)C(F)(F)C(F)(F)C(F)(F)F`, the result was inactive.

Consider `CCCCCCCCCCCC(C)=O`, for which the AC50 was 32.5 µM (active).

As for `CC=C(C)C(C)=O`, the result was inactive.

`COc1ccc(C(=O)c2ccccc2)c(O)c1`: the outcome was inactive.

Consider `C=CC(=O)NC(C)(C)C`, for which the outcome was inactive.

As to `CC(c1cc(C(C)(C)C)cc(C(C)(C)C)c1O)c1cc(C(C)(C)C)cc(C(C)(C)C)c1O`, the result was inactive.

With `CCCCCCOC(=O)CCCCC(=O)OCCCCCC`, the result was inactive.

Regarding `Nc1nc(N)nc(-c2ccccc2)n1`, the outcome was inactive.

In the case of `CC(C)CCCCCOC(=O)CS`, the result was inactive.

Regarding `c1ccc(Nc2cccc3ccccc23)cc1`, the result was inactive and the AC50 was 32.6 µM (active).

Take `CC(C)C(=O)OCCc1ccccc1`: the result was inactive.

Consider `CC1=CC=C(C(C)C)CC1`, for which the outcome was inactive.

Consider `CCNc1nc(NC(C)(C)C)nc(OC)n1`, for which the outcome was inactive.

Turning to `O=C(O)C(F)(F)C(F)(F)C(F)(F)C(F)(F)C(=O)O`, the result was inactive.

Take `CCOC(=O)C1=NN(c2ccc(Cl)cc2Cl)C(C)(C(=O)OCC)C1` (stereo not given): the outcome was inactive.

For the compound `Nc1cccc(N)n1`, the outcome was inactive.
